Test results published in the supplement of paper PMC6555819.

Key:
Experiment in all cases: PBM binding z-score (relative to random genomic background probes); higher = stronger binding; sequences stand for … in GC…GCGATTGACAGCGTAGAATGAAGG
[1] = tested on: FXR:RXRa (NR concentration 270 nM, RXRa partner concentration 90 nM)
How it was run: (§1)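 Custom Agilent 4×180K protein-binding microarrays carried double-stranded probes, each with a 34-nt variable region. These regions held direct-repeat seeds, single-nucleotide variants, half-site ablations and random human genomic background sequences. Ligand-free nuclear receptor dimers were incubated on the arrays for 1 h, antibodies against each partner (one per run) detected binding, and scanned fluorescence was regression-normalized. Binding z-scores take the random background probes as reference.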

[2] = tested on: LXRa:RXRa (NR concentration 270 nM, RXRa partner concentration 90 nM)
How it was run: as §1

[3] = tested on: LXRa homodimer (NR concentration 270 nM)
How it was run: as §1

[4] = tested on: LXRb:RXRa (NR concentration 270 nM, RXRa partner concentration 90 nM)
How it was run: as §1

[5] = tested on: LXRb homodimer (NR concentration 270 nM)
How it was run: as §1

[6] = tested on: PPARa:RXRa (NR concentration 270 nM, RXRa partner concentration 90 nM)
How it was run: as §1

[7] = tested on: PPARg:RXRa (NR concentration 180 nM, RXRa partner concentration 90 nM)
How it was run: as §1

[8] = tested on: PPARg:RXRa 270nM:90nM, anti-RXR (NR concentration 270 nM, RXRa partner concentration 90 nM)
How it was run: as §1

[9] = tested on: PPARg:RXRa 30nM:10nM, anti-RXR (NR concentration 30 nM, RXRa partner concentration 10 nM)
How it was run: as §1

[10] = tested on: PPARg:RXRa 90nM:30nM, anti-RXR (NR concentration 90 nM, RXRa partner concentration 30 nM)
How it was run: as §1

[11] = tested on: PPARg:RXRa DBDmut IVT, anti-RXR (DBD mutation: RXRa K156A/R161A, NR concentration 270 nM, RXRa partner concentration 90 nM)
How it was run: as §1

[12] = tested on: PPARg:RXRa IVT, anti-PPARg (NR concentration 270 nM, RXRa partner concentration 90 nM)
How it was run: as §1

[13] = tested on: PPARg DBDmut:RXRa IVT, anti-PPARg (DBD mutation: PPARg1 K132A/R137A, NR concentration 270 nM, RXRa partner concentration 90 nM)
How it was run: as §1

[14] = tested on: PPARg DBDmut IVT, anti-PPARg (DBD mutation: PPARg1 K132A/R137A, NR concentration 270 nM)
How it was run: as §1

[15] = tested on: PPARg homodimer (NR concentration 180 nM)
How it was run: as §1

[16] = tested on: PXR:RXRa (NR concentration 270 nM, RXRa partner concentration 90 nM)
How it was run: as §1

[17] = tested on: PXR homodimer (NR concentration 270 nM)
How it was run: as §1

[18] = tested on: RARa:RXR (NR concentration 270 nM, RXRa partner concentration 90 nM)
How it was run: as §1

[19] = tested on: RARa homodimer (NR concentration 270 nM)
How it was run: as §1

[20] = tested on: RARb:RXRa (NR concentration 270 nM, RXRa partner concentration 90 nM)
How it was run: as §1

| Sequence | PBM binding z-score [1] | PBM binding z-score [2] | PBM binding z-score [3] | PBM binding z-score [4] | PBM binding z-score [5] | PBM binding z-score [6] | PBM binding z-score [7] | PBM binding z-score [8] | PBM binding z-score [9] | PBM binding z-score [10] | PBM binding z-score [11] | PBM binding z-score [12] | PBM binding z-score [13] | PBM binding z-score [14] | PBM binding z-score [15] | PBM binding z-score [16] | PBM binding z-score [17] | PBM binding z-score [18] | PBM binding z-score [19] | PBM binding z-score [20] |
| --- | --- | --- | --- | --- | --- | --- | --- | --- | --- | --- | --- | --- | --- | --- | --- | --- | --- | --- | --- | --- |
| AGAATGAGGTTATTAACATCAGGGAATTGCGGTC | 1.93 | 1.61 | 0.0364 | 1.24 | 0.0777 | 2.63 | 1.32 | 1.34 | 0.42 | 0.938 | 2.7 | 2.3 | 0.432 | 0.815 | 0.441 | 1.18 | 0.616 | 1.36 | 0.203 | 1.2 |
| ACTATTAGTTGAGAGGAGGGCAACCGATAGGTTG | 0.181 | -0.0431 | 0.0481 | -0.187 | 0.248 | 0.335 | 0.512 | 0.15 | 0.176 | 0.106 | 0.402 | 0.862 | 0.559 | 0.202 | 0.333 | 0.447 | 0.403 | 0.168 | 0.97 | 0.991 |
| CCTGCTAGGTCAATGGACAGCTAAAGCAGCTCGC | 2.71 | 2.11 | -0.488 | 1.29 | -0.325 | 2.73 | 1.63 | 2.17 | 0.0027 | 1.05 | 3.92 | 3.11 | -0.347 | -0.89 | 0.928 | 0.497 | -0.327 | 1.2 | -0.377 | 3.75 |
| AATACAGGGTCACTATGCCAGAGTAGGTACGAAT | 5.56 | 4.68 | 1.16 | 3.79 | 1.06 | 5.44 | 6.37 | 4.87 | 2.05 | 3.73 | 3.26 | 4.74 | 1.77 | 1.8 | 1.62 | 2.9 | 0.523 | 3.67 | 1.11 | 4.01 |
| CAGCCTAGGTCAGGGTCAGTATAGGAGGAACGTT | 3.28 | 2.28 | 0.154 | 2.3 | -0.746 | 3.73 | 2.37 | 2.52 | 0.577 | 1.52 | 1.2 | 2.57 | 0.511 | -0.598 | 1.63 | 2.38 | 0.127 | 3.04 | 0.15 | 4.31 |
| CCTGTTAGGTCAATGGTCAGCTAAAGCAGCTCGC | 3.84 | 2.92 | 0.645 | 2.06 | 1.38 | 3.49 | 3.07 | 4.36 | 2.03 | 3.91 | 3.49 | 3.13 | -0.195 | -0.0792 | 2.54 | 1.43 | 0.214 | 2.39 | 1.21 | 4.14 |
| GTTACAGGGTCAGCTAGAGGCCAGAGTATGGAAA | 4.39 | 3.18 | -0.168 | 2.39 | 0.166 | 4.41 | 3.35 | 3.64 | 0.837 | 2.63 | 1.9 | 2.79 | 0.0715 | -0.0967 | 2.41 | 3.39 | 0.141 | 3.88 | 0.709 | 4.27 |
